Records with an inconclusive call do not appear. The source made the active and inactive calls. Unless noted, calls follow the shape of the dose curve; as a rule, active = well fitted curve in the direction sought with a large enough effect; inconclusive = small, poorly fitted or top-dose-only effect, or another doubt; inactive = no such curve, though single readings can be large; an effect the other way counts as inactive or inconclusive.

Test [1] is described as follows: AP1 Signaling Pathway (AID 357; active = well fitted curve in either direction with a large enough effect, not every such curve was filed as active;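 also: ME-180 reporter cells stimulated with EGF at its EC50 level; % is scaled to controls: 0 for no effect and ±100 for the full control effect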). The conditions noted are these: ME-180 AP-1-bla reporter, EGF-induced, beta-lactamase ratio, 5 h; at 7.69 µM (top of the series) unless noted. In short, it runs like this:
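Titration-series screen for positive or negative modulators of EC50 EGF-induced signaling in ME-180 cells carrying an AP-1-driven beta-lactamase reporter. After 5 hours at 37 degrees Celsius, CCF4 460nm/530nm emission ratio gave %Activity; AC50 values derived.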

The target in test [2] is Cytochrome P450 1A2 (Homo sapiens) (UniProt P05177). As to the kind of experiment: p450-cyp1a2 (AID 410; calls by dose curve; also: potency is read from the fitted curve at half-maximal effect). Put shortly:
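20nM CYP1A2 with 100uM Luciferin-ME (at Km) in 100mM KPO4; compound preincubated 10 min, NADPH regeneration added, 60 min at room temperature. Luciferin quantified by luminescence after detection reagent; normalized to 57 uM furafylline.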

The nature of test [3]: NFAT Signaling Pathway (AID 444; active = well fitted curve in either direction with a large enough effect, not every such curve was filed as active;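 also: carbachol stimulus at about its EC50 of 1 µM final; % is scaled to controls: 0 for no effect and ±100 for the full control effect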). The conditions noted are these: Jurkat NFAT-bla M1, carbachol, beta-lactamase ratio, 5 h; at 7.69 µM (top of the series) unless noted. In short, it runs like this: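 Jurkat cells carrying an NFAT-driven β-lactamase reporter and co-transfected muscarinic M1 receptor were treated with compound plus carbachol (1 uM final, an EC50 level) for 5 h at 37 °C. CCF4 loading followed for 1 h at RT; 460/530 nm ratio gave %activity.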

Test [4] in a line: Stat Signaling Pathway (AID 446; active = well fitted curve in either direction with a large enough effect, not every such curve was filed as active;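 also: ME-180 cervical cancer cells given 40 pM IL-6 alongside compound; SIE-controlled beta-lactamase reporter measured as 460/530 nm FRET emission ratio; % is scaled to controls: 0 for no effect and ±100 for the full control effect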). The settings on record: ME-180 (cervical carcinoma) SIE beta-lactamase reporter, IL-6 stimulated, 5 h; at 7.69 µM (top of the series) unless noted. Put shortly:
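ME-180 SIE-bla cells; overnight plating; cpd + IL-6 40 pM, 5 h, 37 C; LiveBLAzer 2.5 h RT; 460/530 nm emission ratio. Normalized to 300 pM IL-6 and 125 nM JAK inhibitor controls.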

For test [5], the target named is Glucocorticoid receptor (Homo sapiens) (UniProt P04150). As to the kind of experiment: GR-GFP Redistribution (AID 450;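 active = compounds whose dose series gives a full or clear partial fitted curve of increased nuclear translocation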; also: potency is read from the fitted curve at half-maximal effect). The conditions noted are these: U2OS GR-GFP nuclear translocation, laser cytometry, 2 h.
Sequence of Glucocorticoid receptor (Homo sapiens) (P04150 whole entry, looked up): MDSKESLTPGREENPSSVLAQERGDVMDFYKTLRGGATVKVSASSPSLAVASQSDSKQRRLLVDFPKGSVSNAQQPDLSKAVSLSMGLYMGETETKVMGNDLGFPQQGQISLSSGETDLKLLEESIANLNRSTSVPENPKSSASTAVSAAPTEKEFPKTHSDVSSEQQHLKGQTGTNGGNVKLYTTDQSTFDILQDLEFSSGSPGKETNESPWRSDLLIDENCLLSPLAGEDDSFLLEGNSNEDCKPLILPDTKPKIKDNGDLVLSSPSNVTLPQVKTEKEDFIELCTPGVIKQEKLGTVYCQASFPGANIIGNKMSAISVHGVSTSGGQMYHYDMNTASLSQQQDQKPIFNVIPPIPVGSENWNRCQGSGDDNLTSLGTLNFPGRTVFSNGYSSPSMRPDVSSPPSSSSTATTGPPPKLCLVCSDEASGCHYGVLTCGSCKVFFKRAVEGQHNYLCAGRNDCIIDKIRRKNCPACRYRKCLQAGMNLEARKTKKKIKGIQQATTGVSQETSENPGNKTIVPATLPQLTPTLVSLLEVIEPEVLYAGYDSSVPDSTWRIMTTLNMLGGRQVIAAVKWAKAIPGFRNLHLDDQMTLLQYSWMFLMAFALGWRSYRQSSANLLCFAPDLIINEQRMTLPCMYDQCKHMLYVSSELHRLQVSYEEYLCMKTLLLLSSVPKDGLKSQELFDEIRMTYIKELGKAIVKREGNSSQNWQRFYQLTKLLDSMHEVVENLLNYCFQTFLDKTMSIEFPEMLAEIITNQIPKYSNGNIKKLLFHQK
Test [6] has the same target. As to the kind of experiment: GR-EFC Redistribution (AID 451; calls by dose curve; also: potency is read from the fitted curve at half-maximal effect). The settings on record: CHO-K1 GR-EFC translocation, beta-gal luminescence, 2 h. In short, it runs like this:
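CHO-K1 cells stably expressing nuclear-localized β-gal enzyme acceptor and GR fused C-terminally to the enzyme donor fragment; ligand-driven nuclear translocation restores β-gal by complementation. Compounds titrated up to 46 uM final, 2 h at 37 °C; luminescence read.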

Test [7] concerns the target Mitogen-activated protein kinase 10 (Mus musculus) (UniProt Q61831). The test can be described thus: JNK3 AlphaScreen Assay (AID 530; active = well fitted curve in either direction with a large enough effect, not every such curve was filed as active;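 also: kinase came from lysate of stimulated human HepG2 cells; signal reports phosphorylation of biotinylated GST-cJun 1-79 at Ser73 with 10 µM ATP; % is scaled to controls: 0 for no effect and ±100 for the full control effect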). Put shortly:
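Inhibitors reduce antibody binding to phosphorylated biotin-cJun, lowering AlphaScreen luminescence. Lysates from HepG2 cells pre-activated by IL-1beta plus TNF-alpha supplied JNK3; compounds were titrated.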

The target of test [8] is 3',5'-cyclic-AMP phosphodiesterase 4B (Homo sapiens) (UniProt Q07343). As to the kind of experiment: qHTS Assay for Inhibitors of PDE-IV (AID 607; active = well fitted activation curve with a large enough effect in the main read-out, with a control signal flat, not every such curve was filed as active; also: % of control where 0% means no effect). Put shortly: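 ACTOne HEK293 cells carry a modified cAMP-gated CNG channel and express endogenous PDE4; plated 1000 cells/well, compounds up to 22.9 uM final. Membrane-potential dye fluorescence (ex 535/em 590) was read; parental cells received 10 uM forskolin + 100 uM RO 20-1724.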
Sequence of 3',5'-cyclic-AMP phosphodiesterase 4B (Homo sapiens) (Q07343 whole entry, looked up): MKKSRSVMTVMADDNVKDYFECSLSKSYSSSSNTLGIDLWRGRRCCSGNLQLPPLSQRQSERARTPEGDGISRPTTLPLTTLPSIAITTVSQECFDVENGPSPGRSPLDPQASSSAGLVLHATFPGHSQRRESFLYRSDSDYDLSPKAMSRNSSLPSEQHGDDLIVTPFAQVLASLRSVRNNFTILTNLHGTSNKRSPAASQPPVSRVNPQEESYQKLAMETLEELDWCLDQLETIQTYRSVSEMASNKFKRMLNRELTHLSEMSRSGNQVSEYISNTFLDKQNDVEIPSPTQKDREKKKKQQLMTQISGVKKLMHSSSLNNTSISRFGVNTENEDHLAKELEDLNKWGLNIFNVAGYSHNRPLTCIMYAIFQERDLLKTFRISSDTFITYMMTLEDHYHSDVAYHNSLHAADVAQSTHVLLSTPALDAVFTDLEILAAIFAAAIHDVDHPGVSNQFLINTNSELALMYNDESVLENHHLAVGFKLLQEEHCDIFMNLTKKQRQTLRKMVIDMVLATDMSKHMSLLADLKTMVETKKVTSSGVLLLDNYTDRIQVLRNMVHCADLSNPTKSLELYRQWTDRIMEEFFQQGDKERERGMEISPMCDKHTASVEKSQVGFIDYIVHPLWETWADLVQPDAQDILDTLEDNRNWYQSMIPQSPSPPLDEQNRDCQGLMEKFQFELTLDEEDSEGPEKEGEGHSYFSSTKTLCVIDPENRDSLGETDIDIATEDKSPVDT
In general terms: qHTS replaces the single test concentration by a dilution series.

Test [9] in a line: qHTS Assay for Lipid Storage Modulators (AID 1519; calls by dose curve). The settings on record: Drosophila S3 cells, BODIPY lipid droplet/cell ratio, laser cytometry, cells loaded with oleic acid; for activity change, negative = inhibition: at 57.5 µM (top of the series). In short, it runs like this: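 Cells seeded at 5,000 per well were treated with compounds over a concentration series and loaded with oleic acid (400 uM, as added). Lipid droplet fluorescence (488 nm excitation, 500-530 nm channel) was read by laser-scanning cytometry and normalized to 20 uM Triacsin C.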

Test [10] addresses Dual specificity protein kinase CLK4 (Homo sapiens) (UniProt Q9HAZ1). The test can be described thus: qHTS Assay for Inhibitors of CDC-like Kinase 4 (Kinase-Glo Assay) (AID 1770). Also: nearly all actives have a fitted effect of over 65% in size. Also: potency is read from the fitted curve at half-maximal effect. In short, it runs like this: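 Luminescent ATP-depletion read-out (Kinase-Glo) after 4.5 h room-temperature reaction of Clk4 (25 nM final) with RS peptide (100 uM) and ATP (1 uM), pH 7.5 Tris buffer with MgCl2 and DTT.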

Test [11] shares this target. As to the kind of experiment: qHTS Assay for Inhibitors of CDC-like Kinase 4 (ADP-Glo Assay) (AID 1771). Also: nearly all actives have a fitted effect of over 70% in size. Also: potency is read from the fitted curve at half-maximal effect. Put shortly:
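25 nM Clk4 with 100 uM RS repeat peptide and 1 uM ATP (final) in buffer with 2 mM MgCl2, 0.5 mM EGTA, 2.5 mM DTT, 0.01% Triton X-100; 1 h at room temperature; ADP-Glo luminescence for ADP formed.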

The target is the same in test [12]. As to the kind of experiment: qHTS Assay for Inhibitors of CDC-like Kinase 4 (ADP-FP Assay) (AID 1795). Also: nearly all actives have a fitted effect of over 60% in size. Also: potency is read from the fitted curve at half-maximal effect. Put shortly:
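Kinase activity was measured as ADP production using Transcreener orange tracer (4 nM) and ADP antibody (1 ug/mL) fluorescence polarization, with ADP calculated from a calibration curve. The 1 h reaction contained 6.25 nM Clk4, 1 uM ATP and 100 uM RS peptide at pH 7.5 with Mg2+.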

The target of test [13] is Ubiquitin carboxyl-terminal hydrolase 1 (Homo sapiens) (UniProt O94782). As to the kind of experiment: Inhibitors of USP1/UAF1: Pilot qHTS (AID 504865).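 Also: rhodamine fluorescence freed from ubiquitin-rhodamine substrate followed over time; top concentration of the series differs between compounds; % is scaled to controls: 0 for no effect and ±100 for the full control effect; nearly all actives have a fitted effect of over 35% in size.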 Put shortly:
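Deubiquitinase activity followed as kinetic rhodamine fluorescence release from 150 nM Ub-Rho. 1 nM USP1/UAF1 with compound, after 15 min room-temperature preincubation, in HEPES pH 7.8 buffer containing TCEP, EDTA, BSA and Tween-20.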

A short description of test [14]: Primary qHTS for small molecule stabilizers of the endoplasmic reticulum resident proteome: Secreted ER Calcium Modulated Protein (SERCaMP) assay (AID 1508630). Also: % is scaled to controls: 0 for no effect and ±100 for the full control effect. Put shortly:
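GLuc-SERCaMP-expressing SH-SY5Y cells, pretreated 16 h with compound, are challenged with thapsigargin to empty ER calcium stores; after 4 h, coelenterazine is added directly to the medium and luminescence is imaged.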

Test [15] concerns the target Lysosomal acid glucosylceramidase (Homo sapiens) (UniProt P04062). As to the kind of experiment: Glucocerebrosidase-p2 (AID 348; in the data active = potency below about 10 µM; also: potency is read from the fitted curve at half-maximal effect). The conditions noted are these: purified GBA, blue fluorogenic substrate, 40 min. Put shortly: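 Compounds titrated from 0.6 nM upwards against 0.2 nM enzyme in pH 5.9 citric acid/KH2PO4, taurocholate, tween-20; blue fluorogenic substrate 80 uM, 40 min room temperature, stopped and read Ex 365/Em 440 for AC50.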

In test [16] the target is Cytochrome P450 3A4 (Homo sapiens) (UniProt P08684). As to the kind of experiment: qHTS Assay for Activators of Cytochrome P450 3A4 (AID 885). Also: nearly all actives have a fitted effect of over 65% in size. In short, it runs like this:
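20nM CYP3A4 + 25uM Luciferin-PPXE (=KM), 200mM KPO4; cpd 10 min RT; NADPH regen, 60 min RT; stop w/ detection buffer, 20 min; luminescence. Normalized to 57 uM ketoconazole.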

Setting [17] is: measured here: cell count channel max response.
Setting [18] is: measured here: lipid channel max response.

Sequence of Lysosomal acid glucosylceramidase (Homo sapiens) (P04062 whole entry, looked up): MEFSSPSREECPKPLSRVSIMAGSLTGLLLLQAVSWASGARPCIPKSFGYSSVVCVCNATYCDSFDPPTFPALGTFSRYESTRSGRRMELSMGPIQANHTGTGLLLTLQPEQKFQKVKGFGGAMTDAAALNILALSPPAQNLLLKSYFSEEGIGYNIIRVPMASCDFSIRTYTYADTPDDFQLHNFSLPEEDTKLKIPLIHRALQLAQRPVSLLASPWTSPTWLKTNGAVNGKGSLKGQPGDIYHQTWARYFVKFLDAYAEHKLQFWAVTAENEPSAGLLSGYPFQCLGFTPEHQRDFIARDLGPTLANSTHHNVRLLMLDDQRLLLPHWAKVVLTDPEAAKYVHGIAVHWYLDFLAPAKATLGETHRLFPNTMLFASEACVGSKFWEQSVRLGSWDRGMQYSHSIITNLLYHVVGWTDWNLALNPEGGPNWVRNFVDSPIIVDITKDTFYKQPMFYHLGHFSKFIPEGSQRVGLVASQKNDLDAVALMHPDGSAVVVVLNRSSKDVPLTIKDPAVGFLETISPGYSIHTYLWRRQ
Sequence of Ubiquitin carboxyl-terminal hydrolase 1 (Homo sapiens) (O94782 whole entry, looked up): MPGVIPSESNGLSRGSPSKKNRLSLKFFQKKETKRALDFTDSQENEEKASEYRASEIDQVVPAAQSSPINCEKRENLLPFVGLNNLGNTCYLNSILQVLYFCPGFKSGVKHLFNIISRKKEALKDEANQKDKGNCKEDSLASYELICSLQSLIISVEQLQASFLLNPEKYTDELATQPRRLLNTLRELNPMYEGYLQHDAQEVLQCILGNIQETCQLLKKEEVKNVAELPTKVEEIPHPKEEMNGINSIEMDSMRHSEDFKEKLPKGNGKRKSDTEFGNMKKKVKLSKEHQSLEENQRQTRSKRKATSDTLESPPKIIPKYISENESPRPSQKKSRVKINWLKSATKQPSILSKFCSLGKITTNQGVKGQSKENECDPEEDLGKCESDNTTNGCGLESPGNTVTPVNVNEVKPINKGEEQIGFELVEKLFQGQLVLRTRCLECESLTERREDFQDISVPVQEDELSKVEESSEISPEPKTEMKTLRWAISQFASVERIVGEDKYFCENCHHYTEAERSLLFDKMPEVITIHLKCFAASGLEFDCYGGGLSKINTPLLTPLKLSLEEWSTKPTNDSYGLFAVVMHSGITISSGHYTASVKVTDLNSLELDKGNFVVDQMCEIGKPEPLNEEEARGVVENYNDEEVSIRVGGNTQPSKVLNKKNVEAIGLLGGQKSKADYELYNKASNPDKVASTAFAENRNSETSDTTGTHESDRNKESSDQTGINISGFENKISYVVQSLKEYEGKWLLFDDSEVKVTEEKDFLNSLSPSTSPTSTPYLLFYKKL
Sequence of Dual specificity protein kinase CLK4 (Homo sapiens) (Q9HAZ1 whole entry, looked up): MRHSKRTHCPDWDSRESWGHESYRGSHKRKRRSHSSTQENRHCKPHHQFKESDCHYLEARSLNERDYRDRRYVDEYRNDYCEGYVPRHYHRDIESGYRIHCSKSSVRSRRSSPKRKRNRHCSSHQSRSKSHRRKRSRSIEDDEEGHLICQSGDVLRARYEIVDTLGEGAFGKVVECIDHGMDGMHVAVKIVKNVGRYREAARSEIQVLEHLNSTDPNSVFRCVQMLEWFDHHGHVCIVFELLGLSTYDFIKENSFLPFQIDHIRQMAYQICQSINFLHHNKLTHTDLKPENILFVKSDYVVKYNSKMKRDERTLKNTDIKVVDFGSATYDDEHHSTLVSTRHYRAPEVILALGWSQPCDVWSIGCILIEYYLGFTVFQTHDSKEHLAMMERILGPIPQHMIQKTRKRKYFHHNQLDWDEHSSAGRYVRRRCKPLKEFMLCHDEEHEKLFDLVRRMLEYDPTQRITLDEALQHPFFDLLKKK
Sequence of Cytochrome P450 1A2 (Homo sapiens) (P05177 whole entry, looked up): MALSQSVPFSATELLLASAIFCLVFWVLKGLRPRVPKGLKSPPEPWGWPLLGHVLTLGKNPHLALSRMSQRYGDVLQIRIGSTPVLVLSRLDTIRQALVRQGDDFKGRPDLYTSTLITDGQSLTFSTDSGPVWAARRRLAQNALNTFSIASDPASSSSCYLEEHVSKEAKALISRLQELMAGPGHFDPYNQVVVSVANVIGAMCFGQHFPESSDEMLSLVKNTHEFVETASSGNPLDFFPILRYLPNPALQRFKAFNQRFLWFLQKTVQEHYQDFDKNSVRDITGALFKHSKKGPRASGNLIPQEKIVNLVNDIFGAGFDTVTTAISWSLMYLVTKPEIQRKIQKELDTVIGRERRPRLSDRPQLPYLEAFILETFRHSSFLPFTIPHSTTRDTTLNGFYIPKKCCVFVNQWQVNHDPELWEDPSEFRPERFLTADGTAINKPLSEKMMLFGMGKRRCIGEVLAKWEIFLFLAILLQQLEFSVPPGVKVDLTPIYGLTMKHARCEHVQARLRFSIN
Sequence of Cytochrome P450 3A4 (Homo sapiens) (P08684 whole entry, looked up): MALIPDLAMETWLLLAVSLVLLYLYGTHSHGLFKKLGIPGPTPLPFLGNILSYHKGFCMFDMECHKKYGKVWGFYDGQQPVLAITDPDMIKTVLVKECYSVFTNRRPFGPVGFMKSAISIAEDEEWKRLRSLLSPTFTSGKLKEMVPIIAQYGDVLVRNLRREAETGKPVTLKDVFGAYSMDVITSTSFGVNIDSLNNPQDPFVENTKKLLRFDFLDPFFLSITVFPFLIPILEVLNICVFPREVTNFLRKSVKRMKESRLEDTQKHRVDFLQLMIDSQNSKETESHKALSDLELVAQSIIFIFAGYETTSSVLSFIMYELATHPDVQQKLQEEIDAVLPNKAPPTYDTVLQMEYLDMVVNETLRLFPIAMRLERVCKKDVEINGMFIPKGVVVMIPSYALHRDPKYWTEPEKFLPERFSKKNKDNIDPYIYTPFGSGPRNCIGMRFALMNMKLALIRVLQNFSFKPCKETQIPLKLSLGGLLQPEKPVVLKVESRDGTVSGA

`COc1ncc2ncc(=O)n(C[C@H]3CCCO3)c2n1`: the activity change, negative = inhibition is -16.2% (inactive) in [1], 4.03% (inactive) in test [3] and 4.31% (inactive) in test [9]. For the same compound, the Potency is 15.8 µM (active) in [2], > 9.22 µM (inactive) in test [5] and > 46 µM (inactive) in [6]. Besides, in [4], the activity, negative = inhibition is -8.8% (inactive). Further, in [7], the compound was called inactive. Besides, the Potency entry in [8], in [10], in test [11], in [12], in test [13] and in [14] was “inactive” throughout. For the same compound, the max response in test [9] (setting [17]) turned out to be 3.18%; in [9] (setting [18]), 6.83%.

For `COCCNc1ncnc2ccc(-c3ccccc3C)cc12`, the activity change, negative = inhibition in test [3] was 10.4% (inactive); in test [9], -6.26% (inactive). Besides, the activity, negative = inhibition in test [4] is -16.2% (inactive). In addition, the Potency in test [5] was > 46 µM (inactive); in test [6], > 46 µM (inactive); in test [10], 14.1 µM (active); in test [11], 8.91 µM (active); in [12] it was 11.2 µM (active). Also, the result in test [7] was inactive. The max response was -10.5% in test [9] (setting [17]) and -19.3% in test [9] (setting [18]). Further, the Potency entry in test [13] and in [14] was “inactive” each time.

`COc1cccc(Nc2ncc3nc(CCc4ccccc4)c(=O)n(C)c3n2)c1`: the Potency in test [15] was > 11.4 µM (inactive); in test [5], > 9.22 µM (inactive); in test [6], > 46 µM (inactive). Further, the activity change, negative = inhibition is 21.6% (inactive) in [3] and -10% (inactive) in test [9]. Further, the activity, negative = inhibition in test [4] was -7.18% (inactive). Besides, in test [7], the call was inactive. The results for the max response in [9] (setting [17]) and in test [9] (setting [18]) were 27.3% and 12.3%, respectively. In addition, the Potency result in test [10], in test [11], in test [12], in test [13] and in test [14] was “inactive” each time.

In the case of `CN1CCN(c2ncc3nc(-c4ccc(Cl)cc4)c(=O)n(-c4ccccc4)c3n2)CC1`, the Potency in [15] is > 11.4 µM (inactive); in test [5], > 9.22 µM (inactive); in test [6], > 46 µM (inactive). The Potency result in [8], in test [10], in test [11], in test [12], in test [13] and in test [14] was “inactive” throughout. Moreover, in test [9], the activity change, negative = inhibition is 4.1% (inactive). In addition, the max response in [9] (setting [17]) is 13.9%; in test [9] (setting [18]) it was 16.4%.

As to `COc1ccc(-c2nc3cnc(Oc4cccc(Cl)c4)nc3n(C3CC3)c2=O)cc1`, the Potency in [15] was > 11.4 µM (inactive); in test [5], > 9.22 µM (inactive); in test [6], > 46 µM (inactive). Moreover, the figures for the activity change, negative = inhibition in [3] and in test [9] were -3.56% (inactive) and -3.67% (inactive), respectively. Moreover, the activity, negative = inhibition in [4] is 15% (inactive). Moreover, the result in test [7] was inactive. Moreover, the Potency result in test [8], in test [10], in test [11], in test [12], in [13] and in test [14] was “inactive” in each case. Also, the max response was -15.3% in test [9] (setting [17]) and -19.7% in test [9] (setting [18]).

`CCNc1ncc2nc(-c3ccc(OC)cc3)c(=O)n(CCOC)c2n1`: the activity change, negative = inhibition in test [1] was -6.96% (inactive); in test [3], 6.8% (inactive); in test [9], 4.42% (inactive). Moreover, the Potency in [2] was 1.26 µM (active); in test [5], > 9.22 µM (inactive); in test [6] it was > 46 µM (inactive). In addition, the activity, negative = inhibition in [4] is -11.3% (inactive). In test [7], the call was inactive. Further, the Potency entry in [8], in test [16], in [10], in test [11], in test [12] and in [13] was “inactive” throughout. In addition, the Potency result in [14] was “inactive”. Besides, the max response in test [9] (setting [17]) worked out at 20.7%; in test [9] (setting [18]), 27.3%.

Values taken from PubChem BioAssay (NCATS).
